Measured values reported in PubChem BioAssay (NCATS).
Results filed as inconclusive are left out. The source made the active and inactive calls. The call rests on the fitted dose curve; in most records, active means well fitted curve in the direction sought with a large enough effect; inconclusive means small, poorly fitted or top-dose-only effect, or another doubt; inactive means no such curve, though single readings can be large; an effect the other way counts as inactive or inconclusive.

How the values were obtained:
[1] = Quantitative High-Throughput drug screen in 47 multiple myeloma cell lines against the NCATS MIPE library collection: JIM3_ECACC cell viability assay (AID 1918963; further: nearly all actives have a fitted effect of over 35% in size)
In short: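 CellTiter-Glo luminescence (ATP) after 48 h compound exposure, 37C/5% CO2; 500 cells/well; MIPE 4.0 approved/investigational drugs pinned in; DMSO = 100%, media only = 0% viability.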

[2] = Quantitative High-Throughput drug screen in 47 multiple myeloma cell lines against the NCATS MIPE library collection: JIM1_ECACC cell viability assay (AID 1918964)
In short: (§1)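 Primary qHTS used for cherry-picking: cells at 500/well, library compounds for 48 h (37C, 5% CO2), luminescent ATP assay.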

[3] = Quantitative High-Throughput drug screen in 47 multiple myeloma cell lines against the NCATS MIPE library collection: INA6_PLB cell viability assay (AID 1918965; further: nearly all actives have a fitted effect of over 55% in size)
In short: (§2)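 Myeloma cells (500 per well) were exposed to MIPE 4.0 compounds by pin transfer and incubated 48 hours at 37C, 5% CO2. Viability was read as ATP by CellTiter-Glo luminescence, normalised to DMSO (100%) and media-only (0%) wells.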

[4] = Quantitative High-Throughput drug screen in 47 multiple myeloma cell lines against the NCATS MIPE library collection: JJN3_DSMZ cell viability assay (AID 1918966; further: nearly all actives have a fitted effect of over 50% in size)
In short: as §1

[5] = Quantitative High-Throughput drug screen in 47 multiple myeloma cell lines against the NCATS MIPE library collection: H1112_PLB cell viability assay (AID 1918967; further: nearly all actives have a fitted effect of over 30% in size)
In short: as §1

[6] = Quantitative High-Throughput drug screen in 47 multiple myeloma cell lines against the NCATS MIPE library collection: Karpas25_ECACC cell viability assay (AID 1918968; further: nearly all actives have a fitted effect of over 35% in size)
In short: as §1

[7] = Quantitative High-Throughput drug screen in 47 multiple myeloma cell lines against the NCATS MIPE library collection: KMS27_JCRB cell viability assay (AID 1918970); further: nearly all actives have a fitted effect of over 30% in size
In short: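 Myeloma cells (500 per well) were exposed to MIPE 4.0 compounds for 48 h at 37 °C, 5% CO2; viability was read as ATP luminescence with CellTiter-Glo, normalized to DMSO-only (100%) and media-only (0%) wells.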

[8] = Quantitative High-Throughput drug screen in 47 multiple myeloma cell lines against the NCATS MIPE library collection: KMS12BM_JCRB cell viability assay (AID 1918971); further: nearly all actives have a fitted effect of over 35% in size
In short: (§3)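 Viability readout: CellTiter-Glo luminescence following 5 min room-temperature incubation with reagent. Prior exposure: 48 h, 37C, humidified 5% CO2, 500 cells per well.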

[9] = Quantitative High-Throughput drug screen in 47 multiple myeloma cell lines against the NCATS MIPE library collection: KMS12PE_JCRB cell viability assay (AID 1918972); further: nearly all actives have a fitted effect of over 30% in size
In short: as §2

[10] = Quantitative High-Throughput drug screen in 47 multiple myeloma cell lines against the NCATS MIPE library collection: KMS20_JCRB cell viability assay (AID 1918973); further: nearly all actives have a fitted effect of over 45% in size
In short: as §1

[11] = Quantitative High-Throughput drug screen in 47 multiple myeloma cell lines against the NCATS MIPE library collection: KMS21BM_JCRB cell viability assay (AID 1918974); details: ATP luminescence, 48 h; viability: at 45.8 µM (top of the series) unless noted
In short: as §1

[12] = Quantitative High-Throughput drug screen in 47 multiple myeloma cell lines against the NCATS MIPE library collection: KMS26_JCRB cell viability assay (AID 1918975); further: nearly all actives have a fitted effect of over 45% in size
In short: as §3

[13] = Quantitative High-Throughput drug screen in 47 multiple myeloma cell lines against the NCATS MIPE library collection: MMM1_PLB cell viability assay (AID 1918976); further: nearly all actives have a fitted effect of over 35% in size
In short: (§4)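 Myeloma cells (500/well) treated with MIPE 4.0 compounds for 48 h at 37 °C, 5% CO2. Viability read as ATP via CellTiter-Glo luminescence after 5 min at RT; DMSO-only wells = 100%, media-only = 0% viability.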

[14] = Quantitative High-Throughput drug screen in 47 multiple myeloma cell lines against the NCATS MIPE library collection: MOLP8_DSMZ cell viability assay (AID 1918977); further: nearly all actives have a fitted effect of over 45% in size
In short: as §4

[15] = Quantitative High-Throughput drug screen in 47 multiple myeloma cell lines against the NCATS MIPE library collection: NCIH929_DSMZ cell viability assay (AID 1918978); further: nearly all actives have a fitted effect of over 35% in size
In short: as §4

[16] = Quantitative High-Throughput drug screen in 47 multiple myeloma cell lines against the NCATS MIPE library collection: MM1S_ATCC cell viability assay (AID 1918980); further: nearly all actives have a fitted effect of over 45% in size
In short: as §4

[17] = Quantitative High-Throughput drug screen in 47 multiple myeloma cell lines against the NCATS MIPE library collection: MM1R_ATCC cell viability assay (AID 1918981); further: nearly all actives have a fitted effect of over 35% in size
In short: as §4

[18] = Quantitative High-Throughput drug screen in 47 multiple myeloma cell lines against the NCATS MIPE library collection: LP1_DSMZ cell viability assay (AID 1918982); further: nearly all actives have a fitted effect of over 35% in size
In short: as §4

[19] = Quantitative High-Throughput drug screen in 47 multiple myeloma cell lines against the NCATS MIPE library collection: KMS28PE_JCRB cell viability assay (AID 1918983); further: nearly all actives have a fitted effect of over 35% in size
In short: as §4

[20] = Quantitative High-Throughput drug screen in 47 multiple myeloma cell lines against the NCATS MIPE library collection: OCIMY1_PLB cell viability assay (AID 1918979); further: nearly all actives have a fitted effect of over 35% in size
In short: as §4

Measured: Potency
Potency means the concentration at half of the fitted maximal effect.

O=C(C=Cc1cccc(S(=O)(=O)Nc2ccccc2)c1)NO
active: [1] 5.4 µM | [2] 1.71 µM | [3] 0.762 µM | [4] 3.4 µM | [5] 5.4 µM | [6] 1.08 µM | [7] 2.7 µM | [8] 1.91 µM | [9] 1.36 µM | [10] 1.91 µM | [11] 0.54 µM | [12] 8.55 µM | [13] 10.8 µM | [14] 2.41 µM | [15] 3.03 µM | [16] 1.91 µM | [17] 1.21 µM | [18] 2.7 µM | [19] 3.82 µM

Cc1ccc(C(N)=O)cc1Nc1nccc(-c2cn(C(C)C)c3cnccc23)n1
active: [1] 5.26 µM | [2] 2.35 µM | [3] 2.64 µM | [4] 4.69 µM | [5] 3.32 µM | [6] 3.72 µM | [7] 3.32 µM | [8] 16.6 µM | [9] 5.9 µM | [10] 4.18 µM | [11] 0.935 µM | [12] 10.5 µM | [13] 16.6 µM | [14] 4.69 µM | [15] 2.96 µM | [16] 7.43 µM | [17] 8.33 µM | [18] 8.33 µM | [19] 13.2 µM

Cc1[nH]nc2ccc(-c3cncc(OC[C@@H](N)Cc4ccccc4)c3)cc12
active: [1] 2.09 µM | [2] 1.87 µM | [3] 0.935 µM | [4] 1.18 µM | [5] 1.87 µM | [6] 2.96 µM | [7] 2.09 µM | [8] 4.18 µM | [9] 0.833 µM | [10] 1.18 µM | [11] 0.935 µM | [12] 2.64 µM | [13] 2.96 µM | [14] 0.526 µM | [15] 1.48 µM | [16] 0.935 µM | [17] 1.32 µM | [18] 4.18 µM | [19] 4.18 µM

CC(C)c1cc(C(=O)N2Cc3ccc(CN4CCN(C)CC4)cc3C2)c(O)cc1O
active: [1] 0.187 µM | [2] 0.0743 µM | [3] 0.118 µM | [4] 0.209 µM | [5] 5.26 µM | [6] 0.166 µM | [7] 0.132 µM | [8] 0.264 µM | [9] 0.118 µM | [10] 0.187 µM | [12] 0.235 µM | [13] 0.418 µM | [14] 0.148 µM | [15] 0.166 µM | [20] 0.418 µM | [16] 0.332 µM | [17] 0.418 µM

C#Cc1cccc(Nc2ncnc3cc(OC)c(OCCCCCCC(=O)NO)cc23)c1
active: [1] 2.35 µM | [2] 0.0662 µM | [3] 0.0166 µM | [4] 0.132 µM | [5] 0.296 µM | [6] 0.0526 µM | [7] 0.0743 µM | [8] 0.0662 µM | [9] 0.148 µM | [10] 0.0833 µM | [12] 0.105 µM | [13] 0.418 µM | [14] 0.166 µM | [15] 0.0935 µM | [20] 1.05 µM | [16] 0.0235 µM | [17] 0.166 µM | [18] 0.743 µM

O=C(Nc1cc(C(F)(F)F)cc(C(F)(F)F)c1)c1cc(Cl)ccc1O
active: [1] 0.662 µM | [2] 1.05 µM | [3] 1.66 µM | [4] 1.87 µM | [5] 1.87 µM | [6] 0.372 µM | [7] 0.833 µM | [8] 0.833 µM | [9] 0.526 µM | [10] 1.32 µM | [11] 0.526 µM | [12] 1.18 µM | [13] 0.296 µM | [14] 1.48 µM | [15] 1.48 µM | [20] 3.32 µM | [16] 0.59 µM | [17] 1.05 µM | [18] 0.469 µM

CC(NCc1ccc2c(c1)nc(NC(=O)c1ccc(-c3cn[nH]c3)s1)n2CC(C)(C)O)C(C)(C)C (stereo not given)
active: [1] 0.209 µM | [2] 0.0469 µM | [3] 0.0833 µM | [4] 0.264 µM | [5] 0.469 µM | [6] 0.264 µM | [7] 0.0833 µM | [8] 1.05 µM | [9] 0.264 µM | [10] 0.235 µM | [12] 0.743 µM | [13] 0.118 µM | [14] 0.209 µM | [15] 0.235 µM | [20] 1.05 µM | [16] 0.332 µM | [17] 0.469 µM | [18] 0.469 µM | [19] 0.469 µM

CC(C)(C)c1cnc(CSc2cnc(NC(=O)C3CCNCC3)s2)o1
active: [1] 0.235 µM | [2] 0.0743 µM | [3] 0.235 µM | [4] 0.0833 µM | [5] 0.469 µM | [6] 0.209 µM | [7] 0.209 µM | [8] 0.132 µM | [9] 0.526 µM | [10] 0.0743 µM | [11] 0.0662 µM | [12] 0.148 µM | [13] 0.105 µM | [14] 0.0833 µM | [15] 0.264 µM | [20] 1.66 µM | [16] 0.0662 µM | [17] 0.105 µM | [18] 0.105 µM | [19] 0.132 µM
